PubChem BioAssay (NCI)
Values joined by “and” are separate entries in the source; they are usually repeats but may differ in a detail not shown here. Equal values may be shown once. The panel holds about 79,000 compounds, 15% with a hit somewhere; the sample as a whole holds those more often. Some compounds were tested as several samples or in several runs, with calls that do not always agree. Active and inactive are the calls of the source. Rule as the data show it: active = growth inhibition above about 70%; inactive = the rest.

Legend:
[1] = NCI Yeast Anticancer Drug Screen. Data for the rad50 strain (AID 155);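 also: 0% = growth of vehicle-only cultures of the same strain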; details: S. cerevisiae rad50 strain growth inhibition, stronger effect = higher value
Procedure, shortened: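 Genetically altered yeast (DNA repair pathway); compound treatment; growth inhibition vs vehicle ctrl.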

[2] = NCI Yeast Anticancer Drug Screen. Data for the mec2-1 strain (AID 157); details: S. cerevisiae mec2-1 strain, stronger effect = higher value
Procedure, shortened: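 Test agents were screened against the mec2-1 yeast strain, with defined DNA repair or cell cycle alteration. Growth was scored as inhibition against vehicle-only controls.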

[3] = NCI Yeast Anticancer Drug Screen. Data for the sgs1 mgt1 strain (AID 161);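 also: 0% = growth of cultures given vehicle only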; details: S. cerevisiae sgs1 mgt1 strain, stronger effect = higher value
Procedure, shortened: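 Mutant yeast exposed to compound; growth scored against vehicle-only wells.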

[4] = NCI Yeast Anticancer Drug Screen. Data for the cln2 rad14 strain (AID 165);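 also: 0% = growth equal to vehicle treated cultures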; details: S. cerevisiae cln2 rad14 strain, stronger effect = higher value
Procedure, shortened: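 Growth of compound-exposed yeast (cln2 rad14 genotype) measured and expressed as inhibition relative to vehicle.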

[5] = NCI Yeast Anticancer Drug Screen. Data for the bub3 strain (AID 167); details: S. cerevisiae bub3 mutant strain, stronger effect = higher value
Procedure, shortened: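 Yeast carrying a defined mutation is treated with each compound, and growth is compared with that of vehicle-exposed cells to give inhibition.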

[6] = NCI Yeast Anticancer Drug Screen. Data for the mlh1 rad18 strain (AID 175); details: S. cerevisiae mlh1 rad18 strain growth inhibition, stronger effect = higher value
Procedure, shortened: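 In this whole-cell yeast screen, a strain with altered DNA damage repair is challenged with compound, and its growth is measured against matched vehicle-treated controls.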

[7] = at 5.0 µM (retest, dose inferred, filed as 0.5)
[8] = at 50.0 µM (retest, dose inferred, filed as 5.0)

Measured: growth inhibition

O=c1ccn(C2OC(CO)C(O)C2O)c(=O)[n]1[Hg][c]1ccccc1 (configuration not stated)
active: [1]; [7] 99% | [1]; [8] 99% | [1]; at 50.0 µM 90.8% | [2]; [7] 100% | [2]; [8] 99% | [2]; at 50.0 µM 89.7% | [3]; [7] 100% | [3]; [8] 100% | [3]; at 50.0 µM 85.8% | [4]; [7] 99% | [4]; [8] 99% | [4]; at 50.0 µM 88.3% | [5]; [7] 100% | [5]; [8] 99% | [5]; at 50.0 µM 84.3% | [6]; [7] 98% | [6]; [8] 98% | [6]; at 50.0 µM 91.8%

CSc1ccc(NC(=O)C2c3[nH]c4ccccc4c3C3CCC(C(C)(C)C)CC3C2C(=O)O)cc1 (configuration not stated)
inactive: [1]; [7] 0% | [1]; [8] -4% | [1]; at 50.0 µM 16.8% | [2]; [7] -16% | [2]; [8] 10% | [2]; at 50.0 µM 1.95% | [3]; [7] -4% | [3]; [8] 1% | [3]; at 50.0 µM 30.8% | [4]; [7] -19% | [4]; [8] 8% | [4]; at 50.0 µM 56.4% | [5]; [7] -8% | [5]; [8] 5% | [6]; [7] 11% | [6]; [8] 26% | [6]; at 50.0 µM 46%
active: [5]; at 50.0 µM 77.1%

CC(Br)CN(CC(C)Br)c1ccc2c(c1)Cc1ccccc1-2 (configuration not stated)
inactive: [1]; [7] 12% | [2]; [7] 2% | [2]; [8] 69% | [3]; [7] 8% | [4]; [7] -16% | [4]; at 50.0 µM 56.3% | [5]; [7] -7% | [6]; [7] 2%
active: [1]; [8] 73% | [1]; at 50.0 µM 82.8% | [2]; at 50.0 µM 70.4% | [3]; [8] 87% | [3]; at 50.0 µM 93.2% | [4]; [8] 85% | [5]; [8] 92% | [5]; at 50.0 µM 85.5% | [6]; [8] 82% | [6]; at 50.0 µM 91.7%

Cc1c([C@H](C)[C@@H]2NC[C@@H](C)C[C@H]2O)ccc2c1C[C@H]1[C@H]2CC=C2C[C@@H](O)CC[C@@]21C
71% (active) and 36% (inactive): [1]; [8]
active: [1]; at 50.0 µM 84.3% and 88.5% | [2]; at 50.0 µM 75.2% and 79.2% | [3]; at 50.0 µM 76.8% and 86.2% | [4]; at 50.0 µM 77.3% and 82.8% | [6]; at 50.0 µM 85% and 87.5%
inactive: [1]; [7] 10% and -5% | [2]; [7] -1% | [2]; [8] 52% and 0% | [3]; [7] 7% and -12% | [4]; [7] -6% and -7% | [4]; [8] 58% and 8% | [5]; [7] 11% and -18% | [6]; [7] 2% and 0% | [6]; [8] 59% and 40%
86.2% (active) and 19.4% (inactive): [5]; at 50.0 µM
85% (active) and 6% (inactive): [3]; [8]
74% (active) and 1% (inactive): [5]; [8]

CCOP(=O)(O)C(Nc1ccc(N=Nc2ccccc2)cc1)c1cccc(C(Nc2ccc(N=Nc3ccccc3)cc2)P(=O)(O)OCC)c1 (configuration not stated)
inactive: [1]; [7] 10% | [1]; [8] 29% | [1]; at 50.0 µM 49.4% | [2]; [7] 0% | [2]; [8] 46% | [2]; at 50.0 µM 47.6% | [3]; [7] 5% | [3]; [8] 8% | [3]; at 50.0 µM 46.3% | [4]; [7] 6% | [4]; [8] 27% | [4]; at 50.0 µM 44% | [5]; [7] 4% | [5]; [8] 35% | [5]; at 50.0 µM 42.5% | [6]; [7] 7% | [6]; [8] 42% | [6]; at 50.0 µM 47.9%

CCOCCOC(=O)Cc1ccccc1
active: [2]; at 50.0 µM 98.3% | [5]; at 50.0 µM 94% | [6]; at 50.0 µM 95.5%
inactive: [1]; [7] 5% | [1]; [8] 42% | [1]; at 50.0 µM 64.3% | [2]; [7] 2% | [2]; [8] 6% | [3]; [7] -1% | [3]; [8] 6% | [3]; at 50.0 µM 46.9% | [4]; [7] 4% | [4]; [8] 16% | [4]; at 50.0 µM 55.6% | [5]; [7] 7% | [5]; [8] 12% | [6]; [7] 6% | [6]; [8] 19%

CCC1(O)C(=O)OCc2c1cc(C)[nH]c2=O (configuration not stated)
inactive: [1]; [7] -124% | [1]; [8] -25% | [1]; at 50.0 µM 0.75% | [2]; [7] -42% | [2]; [8] -45% | [2]; at 50.0 µM 0.1% | [3]; [7] -57% | [3]; [8] -45% | [3]; at 50.0 µM -5.5% | [4]; [7] -62% | [4]; [8] -64% | [4]; at 50.0 µM 23.9% | [5]; [7] -75% | [5]; [8] -56% | [5]; at 50.0 µM 4.45% | [6]; [7] -157% | [6]; [8] -85% | [6]; at 50.0 µM 4.95%

CCCN1CN(c2ccccc2)C2(CCN(CCCC(=O)c3ccc(F)cc3)CC2)C1=O
inactive: [1]; [7] 11% | [1]; [8] 17% | [1]; at 50.0 µM 35.7% | [2]; [7] 7% | [2]; [8] 14% | [2]; at 50.0 µM -4.4% | [3]; [7] -17% | [3]; [8] 12% | [3]; at 50.0 µM 60.5% | [4]; [7] 6% | [4]; [8] 20% | [4]; at 50.0 µM 15.6% | [5]; [7] 4% | [5]; [8] 35% | [5]; at 50.0 µM 38.9% | [6]; [7] 22% | [6]; [8] 30% | [6]; at 50.0 µM 20.4%

O=C(O)CP(=O)(c1ccccc1)c1ccccc1.O=C(O)CP(=O)(c1ccccc1)c1ccccc1.[Cd]
inactive: [1]; [7] 33% | [2]; [7] 40% | [2]; [8] 51% | [2]; at 50.0 µM 42.6% | [3]; [7] 11% | [3]; [8] 47% | [3]; at 50.0 µM 56% | [4]; [7] -3% | [4]; [8] 48% | [4]; at 50.0 µM 58.9% | [5]; [7] 4% | [5]; [8] 43% | [5]; at 50.0 µM 26.9% | [6]; [7] 17% | [6]; [8] 57% | [6]; at 50.0 µM 57.8%
active: [1]; [8] 88% | [1]; at 50.0 µM 83.4%
